Measurements from PubChem BioAssay (NCATS).
Inconclusive results are not listed. The source made the active and inactive calls. The call rests on the fitted dose curve; in most records, active means well fitted cell-killing curve with a large enough effect; inconclusive means small, poorly fitted or top-dose-only effect, or effect the other way; inactive means flat fitted curve, though single readings scatter.

Experiments:
Assay in all cases: Primary qHTS to identify gynecologic anti-cancer compounds using libraries of approved drugs and bioactive compounds (AID 1345084); further: nearly all actives have a fitted effect of over 55% in size
C33A = settings: Gynecologic cancer cell panel viability, ATPlite luminescence, 48 h; series mostly up to 57.5 µM
How it was run: (§1)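 Cells, 1,000 per well, were allowed to settle for 16 h at 37 C before compound addition. Five concentrations were tested for 48 h, and viability was read by ATPlite luminescence after 15 min at room temperature.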

CAOV3 = settings: Gynecologic cancer cell panel viability, ATPlite luminescence, 48 h; series mostly up to 57.5 µM
How it was run: as §1

CASKI = settings: Gynecologic cancer cell panel viability, ATPlite luminescence, 48 h; series mostly up to 57.5 µM
How it was run: as §1

Es-2 = settings: Gynecologic cancer cell panel viability, ATPlite luminescence, 48 h; series mostly up to 57.5 µM
How it was run: as §1

HeLa = settings: Gynecologic cancer cell panel viability, ATPlite luminescence, 48 h; series mostly up to 57.5 µM
How it was run: as §1

Hek293T = settings: Gynecologic cancer cell panel viability, ATPlite luminescence, 48 h, control line for the selectivity index; series mostly up to 57.5 µM
How it was run: as §1

JEG-3 = settings: Gynecologic cancer cell panel viability, ATPlite luminescence, 48 h; series mostly up to 57.5 µM
How it was run: as §1

OV90 = settings: Gynecologic cancer cell panel viability, ATPlite luminescence, 48 h; series mostly up to 57.5 µM
How it was run: as §1

PA-1 = settings: Gynecologic cancer cell panel viability, ATPlite luminescence, 48 h; series mostly up to 57.5 µM
How it was run: as §1

SKOV3 = settings: Gynecologic cancer cell panel viability, ATPlite luminescence, 48 h; series mostly up to 57.5 µM
How it was run: as §1

Tov-21-G = settings: Gynecologic cancer cell panel viability, ATPlite luminescence, 48 h; series mostly up to 57.5 µM
How it was run: as §1

Tov112D = settings: Gynecologic cancer cell panel viability, ATPlite luminescence, 48 h; series mostly up to 57.5 µM
How it was run: as §1

Measured: Potency

CC(=O)O[C@H]1C[C@@](O)(C(C)C)[C@@H]2[C@@H](OC(=O)c3ccc(O)cc3)CC(C)=CC[C@@]12C
inactive: all assays above

CC(=O)O[C@@H]1CC[C@@]2(C)C(CC[C@]3(C)C2[C@H](O)C=C2[C@H]4[C@@H](C)[C@H](C)CC[C@]4(C)CC[C@]23C)[C@@]1(C)C(=O)O (stereo partly drawn)
inactive: all assays above

C=C(C(=O)OC)[C@@H]1CC=C2C=CC(=O)[C@H](C)[C@@]2(C)C1
inactive: all assays above

C=C(CCC1C(C)(O)CCC2C(C)(C)C(O)CCC12C)C(O)CO (stereo not drawn)
inactive: all assays above

Cn1cc(-c2ccc(F)c(C(F)(F)F)c2)nc1C1CCN(c2ncnc3[nH]ncc23)CC1
inactive: all assays above

Cc1c(F)ccc(C(=O)Nc2cc([N+](=O)[O-])ccc2N2CCN(C)CC2)c1Cl
inactive: all assays above

Cc1c(C(=O)NCc2cccnc2)nn(-c2ccc(Cl)cc2Cl)c1-c1ccc(Cl)cc1
inactive: all assays above

O=c1[nH]c2ccccc2n1CCN1CCN(c2cccc(C(F)(F)F)c2)CC1
inactive: all assays above

O=C1c2ccc(Nc3ccc(F)cc3F)cc2CCc2ccc(OCC(O)CO)cc21 (stereo not drawn)
inactive: all assays above

Cc1cc(-c2cc(OC(=O)c3ccccc3)ccc2Cl)cc2nnc(Nc3ccc(OCCN4CCCC4)cc3)nc12
inactive: all assays above

O=C(NCc1ccc(OC(F)(F)F)cc1)C1c2c(F)cccc2C(=O)N1CCc1ccccn1 (stereo not drawn)
inactive: all assays above

CN(C)c1ccnc2sc3c(=O)n(N4CCCCCC4)cnc3c12
inactive: all assays above

Cc1cc(F)ccc1-c1nc(NCCN=C(N)NC#N)nc2c1ccc(=O)n2-c1c(F)cccc1F
inactive: all assays above

CC(C)(C)c1ccc(C(=O)Nc2cn3cc(-n4ccnc4)ccc3n2)cc1
inactive: all assays above
